Sampled rows, rich in hits. Any-hit rate of the full collection: about 3.2%.
Coupling enz – inhibits coupling enzyme system, counter-screen for aldolase hits. coupling enzyme system counterscreen, AmpLite Red fluorescence. AID 2472. activity change, negative = inhibition, % at 58.2 µM, hits read low. hit rate 0.67% among 290,000; in the data active = activity change below about -30%
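Counterscreen lacking aldolase: glyceraldehyde-3-phosphate coupling-enzyme reagent preincubated 10 min at RT with compound (at 57.5 uM final), then substrate/coupling system with AmpLite Red added; fluorescence read at 525/598 nm after 20 min RT.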
VDR inh – blocks the human vitamin D receptor; AID 504847; P11473; Potency, µM, without a hit: max response, negative = inhibition, usual class: inhibitors; VDR-SRC2-3 peptide fluorescence polarization, 2 h; hit rate 0.93% among 400,000; note: potency is the fitted concentration of half-maximal effect
Target sequence (P11473 whole entry, looked up): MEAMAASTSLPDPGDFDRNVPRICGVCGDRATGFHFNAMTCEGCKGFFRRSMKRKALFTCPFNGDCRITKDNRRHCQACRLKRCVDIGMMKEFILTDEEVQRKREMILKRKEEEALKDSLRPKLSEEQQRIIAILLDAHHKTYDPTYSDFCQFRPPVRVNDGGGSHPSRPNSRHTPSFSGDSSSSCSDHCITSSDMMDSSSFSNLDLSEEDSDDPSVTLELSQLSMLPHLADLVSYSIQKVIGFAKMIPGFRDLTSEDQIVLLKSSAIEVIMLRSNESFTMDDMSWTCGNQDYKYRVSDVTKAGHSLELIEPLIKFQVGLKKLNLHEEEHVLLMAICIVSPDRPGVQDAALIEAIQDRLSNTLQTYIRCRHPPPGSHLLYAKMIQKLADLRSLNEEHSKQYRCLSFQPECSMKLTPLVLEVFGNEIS
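VDR–SRC2-3 interaction, FP format. Cmpds 23 nl via pintool, brief spin, 2 h ambient incubation.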
USP1 inh – USP1/UAF1 (human) deubiquitinase inhibition. O94782. recombinant USP1/UAF1, Ub-Rhodamine cleavage fluorescence. Potency, µM (doses to about 57.1 µM), inactives show at the top dose activity change, negative = inhibition, most hits filed as inhibitors. hit rate 0.23% among 390,000. AID 743255; note: potency is the fitted concentration of half-maximal effect; nearly all actives have a fitted effect of over 60% in size
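In this screen, compounds sit with the deubiquitinase complex (1nM) for 15 min at room temperature before Ub-Rho is added at 150nM final. Fluorescence rise is then followed for 6 reads every 60 seconds.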
GALK inhibitor – inhibitors of human galactokinase | Purified GALK, Kinase-Glo residual ATP luminescence | Potency, µM (top dose mostly 57.5 µM), for inactives: top-dose activity change, negative = inhibition, actives largely listed as inhibitors | hit rate 0.007% among 270,000; note: potency is the fitted concentration of half-maximal effect
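Luminescence from leftover ATP (Ultra-Glo luciferase/luciferin) served as read-out after a 1 h room-temperature reaction of 5 nM GALK with 35 uM ATP and 100 uM galactose.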
USP2a block – inhibitors of human ubiquitin-specific protease USP2a | O75604 | USP2 core, Ub-CHOP2 coupled fluorogenic reporter, 485/531 | Potency, µM (doses to about 38.3 µM), for the others: at the top dose activity change, negative = inhibition, most hits filed as inhibitors | hit rate 0.01% among 330,000 | AID 463254;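 note: potency is the fitted concentration of half-maximal effect; plate controls were DMSO wells for no effect and full inhibition by NEM control for full effect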
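Deubiquitinase activity read as fluorescence (485/531 nm) after Ub-CHOP2 cleavage activates the enterokinase reporter on its substrate; USP2 core 10nM, Ub-CHOP2 and substrate 25nM each, 30min compound preincubation then 60min RT; data normalized to NEM, curves fitted.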
PLK1 PBD block – blocks phosphopeptide binding to human PLK1 polo-box domain. AID 720504. P53350. Potency, µM, inactives show max response, negative = inhibition, actives largely listed as inhibitors. hit rate 2.8% among 360,000. Plk1 PBD binding of FITC phosphopeptide, fluorescence polarization; note: potency is the fitted concentration of half-maximal effect; series mostly up to about 57 µM; nearly all actives have a fitted effect of over 65% in size
* marks the source's active call; other numbers are inactive results. Unless noted, calls come from the whole dose curve; as a rule, active = well fitted curve in the direction sought with a large enough effect; inconclusive = small, poorly fitted or top-dose-only effect, or another doubt; inactive = no such curve, though single readings can be large; an effect the other way counts as inactive or inconclusive. Unless noted, % is set by controls: 0 for no effect and ±100 for the full control effect.

What do the screens show for `COc1ccc(/C=N/n2cncn2)cc1COc1ccc(NC(C)=O)cc1`?
Coupling enz: 5; VDR inh: inconclusive; USP1 inh: -9%; GALK inhibitor: 2%; USP2a block: 1%; PLK1 PBD block: 27µM*

Results for S=c1nc(-c2ccco2)[nH][nH]1 ?
Coupling enz: 1; VDR inh: 2%; USP1 inh: -10%; GALK inhibitor: 4%; USP2a block: 0%; PLK1 PBD block: -15%

Results for O=C(NCCCn1ccnc1)c1cc(C(=O)C2CC2)c[nH]1 ?
Coupling enz: 4; VDR inh: -1%; USP1 inh: -12%; GALK inhibitor: -1%; USP2a block: 3%; PLK1 PBD block: -1%

What do the screens show for `CCc1ccc(NC2=CC(=O)C(=O)c3ccccc32)cc1`?
VDR inh: inconclusive; USP1 inh: 28µM*; USP2a block: 3%; PLK1 PBD block: -11%

How did COc1[nH]c(/N=C/c2ccccc2)c(C#N)c1C#N do in these assays?
Coupling enz: 0; VDR inh: -11%; USP1 inh: 5%; GALK inhibitor: 0%; USP2a block: inconclusive; PLK1 PBD block: 21µM*

Results for C=C(C(=O)c1ccccc1)C(C)C(=C)C(=O)c1ccccc1 ?
Coupling enz: 9; VDR inh: 79µM*; USP1 inh: -15%; GALK inhibitor: -3%; USP2a block: 4%; PLK1 PBD block: 2%

Results for Cc1noc2ncnc(Sc3ccc(Cl)cc3)c12 ?
Coupling enz: 3; VDR inh: -25%; USP1 inh: -24%; GALK inhibitor: 0%; PLK1 PBD block: inconclusive

What do the screens show for `O=C(Nc1sc2c(c1C(=O)O)CCC2)c1ccccc1`?
Coupling enz: -21; VDR inh: 8%; USP1 inh: -13%; GALK inhibitor: -4%; USP2a block: 6%; PLK1 PBD block: inconclusive

Results for CC1CN(S(=O)(=O)c2ccc(NC(=O)c3cc(-c4ccccc4O)n[nH]3)cc2)CC(C)O1 (centres undefined) ?
Coupling enz: -5; VDR inh: 24%; USP1 inh: -19%; GALK inhibitor: -1%; USP2a block: -10%; PLK1 PBD block: -21%

What do the screens show for `O=C(O)CCN1C(=O)/C(=C\c2cccc(Oc3ccccc3)c2)SC1=S`?
Coupling enz: 13; VDR inh: 35µM*; USP1 inh: inconclusive; GALK inhibitor: -13%; USP2a block: 0%; PLK1 PBD block: 17µM*

What do the screens show for `CC(Nc1cccc2ccccc12)C(=O)N/N=C/c1ccc([N+](=O)[O-])cc1` (centres undefined)?
Coupling enz: -46*; VDR inh: -1%; USP1 inh: -26%; GALK inhibitor: 0%; USP2a block: -13%; PLK1 PBD block: -3%

What do the screens show for `O=Cc1s/c(=N\S(=O)(=O)c2ccccc2)n(CCCCl)c1Cl`?
Coupling enz: -1; VDR inh: 22µM*; USP1 inh: -19%; GALK inhibitor: -2%; USP2a block: 3%; PLK1 PBD block: 4.7µM*

Results for CCSc1nc(-c2ccccc2)c(C#N)c(=O)[nH]1 ?
Coupling enz: 15; VDR inh: -3%; USP1 inh: -23%; GALK inhibitor: 0%; USP2a block: -1%; PLK1 PBD block: -5%

Results for Clc1ccc(N2CCN(Cc3nnc(-c4ccc5c(c4)OCO5)o3)CC2)cc1 ?
VDR inh: -7%; USP1 inh: -14%

What do the screens show for `COCCCN(C(=S)Nc1c(C)cc(C)cc1C)C(C)c1ccccn1` (centres undefined)?
Coupling enz: 1; VDR inh: 6%; USP1 inh: -10%; GALK inhibitor: 4%; USP2a block: -1%; PLK1 PBD block: 24µM*

What do the screens show for `Cc1ccc(Cl)cc1NC(=O)CSC(N)=O`?
Coupling enz: 1; VDR inh: 45µM*; USP1 inh: -22%; GALK inhibitor: 0%; USP2a block: 0%; PLK1 PBD block: inconclusive

Results for COC(=O)CCCCCN1C(=O)/C(=C\c2ccncc2)SC1=S ?
Coupling enz: 0; VDR inh: 79µM*; USP1 inh: -10%; GALK inhibitor: 3%; USP2a block: 2%; PLK1 PBD block: -24%

Results for COC(=O)c1c(C(=O)OC)c(-c2ccc(C(C)(C)C)cc2)n2c1CS(=O)C2 (centres undefined) ?
Coupling enz: 4; VDR inh: -11%; USP1 inh: -21%; GALK inhibitor: -1%; USP2a block: 7%; PLK1 PBD block: -3%

Results for CCN(CCO)c1ccc(NC(=S)Nc2cccc(S(=O)(=O)N(C)C)c2)cc1 ?
Coupling enz: -41*; VDR inh: inconclusive; USP1 inh: -26%; GALK inhibitor: -1%; USP2a block: -6%; PLK1 PBD block: 27µM*

How did O=C(Nc1ccc(C(=O)O)cc1)/C(=C\c1ccc2c(c1)OCO2)NC(=O)c1ccc(Br)o1 do in these assays?
Coupling enz: 0; VDR inh: -18%; USP1 inh: -6%; GALK inhibitor: -1%; USP2a block: 2%; PLK1 PBD block: 27µM*

What do the screens show for `COc1ccc(-c2nc3sc(CCNC(=O)C(=O)Nc4ccc(OC)c(OC)c4)c(C)n3n2)cc1`?
VDR inh: 8%; USP1 inh: 14%

What do the screens show for `Oc1c(Br)cc(Br)cc1/C=N/c1nccs1`?
VDR inh: inconclusive; USP1 inh: inconclusive; USP2a block: 1%; PLK1 PBD block: 30µM*

What do the screens show for `CC(=O)Nc1ccc(-c2cn3ccsc3n2)cc1`?
Coupling enz: -2; VDR inh: 4%; USP1 inh: -20%; GALK inhibitor: 1%; USP2a block: 1%; PLK1 PBD block: 1%

Results for O=C(O)c1ccc(-n2cc(C(=O)c3ccccc3O)cn2)cc1 ?
Coupling enz: 8; VDR inh: 10%; USP1 inh: -8%; GALK inhibitor: 5%; USP2a block: 0%; PLK1 PBD block: -7%

What do the screens show for `COCCCNC(=O)c1c(N)n(-c2ccc3c(c2)OCO3)c2nc3ccccc3nc12`?
Coupling enz: -47*; VDR inh: -9%; USP1 inh: -25%; GALK inhibitor: 2%; USP2a block: 0%; PLK1 PBD block: -6%

What do the screens show for `Cc1ccc2oc(C(=O)Nc3ccc(S(=O)(=O)N(C)c4ccccc4)cc3)cc(=O)c2c1`?
VDR inh: 1%; USP1 inh: inconclusive
